G9a inh: qHTS Assay for Inhibitors of Histone Lysine Methyltransferase G9a | Histone-lysine N-methyltransferase EHMT2 (Homo sapiens), Q96KQ7 | G9a H3K9 monomethylation, AlphaScreen, 2 h | Potency, µM (titrated, usually from 102 µM), inactives show top-dose activity, negative = inhibition, most hits filed as inhibitors | hit rate 8.8% among 350,000 | AID 504332, 2011; further: potency means the concentration at half of the fitted maximal effect; on the % scale 0 is the no-effect control and ±100 the full control effect; nearly all actives have a fitted effect of over 75% in size
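G9a (20 nM) preincubated 15 min RT with compounds, then 500 nM biotinylated H3K9 peptide and 20 uM SAM added; 2 h RT reaction. Monomethyl-H3K9 product detected by AlphaScreen with anti-H3K9me1 antibody, streptavidin donor and anti-rabbit IgG acceptor beads.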
PLK1 PBD inh: qHTS for Inhibitors of PLK1-PDB (polo-like kinase 1 - polo-box domain): Primary Screen; Plk1 PBD binding of FITC phosphopeptide, fluorescence polarization; Potency, µM, inactives show max response, negative = inhibition, usual class: inhibitors; hit rate 2.8% among 360,000; AID 720504, 2013; further: potency means the concentration at half of the fitted maximal effect; series mostly up to about 57 µM; on the % scale 0 is the no-effect control and ±100 the full control effect; nearly all actives have a fitted effect of over 65% in size
Target sequence (P53350 whole entry, looked up, the tested form may be a part): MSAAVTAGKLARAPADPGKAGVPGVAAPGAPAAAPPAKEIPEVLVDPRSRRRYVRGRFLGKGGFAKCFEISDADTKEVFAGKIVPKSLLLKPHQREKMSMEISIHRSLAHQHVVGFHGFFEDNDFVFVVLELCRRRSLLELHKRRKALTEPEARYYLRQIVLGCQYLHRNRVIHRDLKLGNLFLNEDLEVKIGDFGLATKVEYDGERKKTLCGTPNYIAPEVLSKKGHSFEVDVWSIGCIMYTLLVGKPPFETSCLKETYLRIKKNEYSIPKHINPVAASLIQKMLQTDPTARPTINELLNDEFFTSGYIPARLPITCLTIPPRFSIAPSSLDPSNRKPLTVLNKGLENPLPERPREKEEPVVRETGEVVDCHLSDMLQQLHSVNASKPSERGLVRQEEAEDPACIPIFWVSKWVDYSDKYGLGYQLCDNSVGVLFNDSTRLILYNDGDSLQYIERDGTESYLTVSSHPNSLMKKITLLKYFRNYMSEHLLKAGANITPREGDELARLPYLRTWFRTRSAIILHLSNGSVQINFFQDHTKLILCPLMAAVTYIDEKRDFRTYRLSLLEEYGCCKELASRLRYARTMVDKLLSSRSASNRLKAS
PI5P4K alpha inh: qHTS for Inhibitors of phosphatidylinositol 5-phosphate 4-kinase (PI5P4K); Phosphatidylinositol 5-phosphate 4-kinase type-2 alpha (Homo sapiens), P48426; PI5P4Kalpha enzyme, ADP-Glo luminescence, 60 min; hits give low values; max response, %; hit rate 1.2% among 330,000; AID 652105, 2013; active means max response of -50% or lower; inconclusive means between -30% and -50%; inactive means -30% or higher; further: value at the top dose of about 77 µM; on the % scale 0 is the no-effect control and ±100 the full control effect
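ADP-Glo luminescence end-point read after a 60 min room-temperature kinase reaction of PI5P4Kalpha plus substrate, initiated with ATP at 5 microM final. Buffer: 0.038 M HEPES pH 7.4, EGTA, 0.1% CHAPS, 5% DMSO.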
BAZ2B inh: qHTS Assay for Inhibitors of BAZ2B | AlphaScreen BAZ2B-H3K14Ac peptide displacement | Potency, µM (top dose mostly 114 µM), inactives show at the highest dose activity change, negative = inhibition, actives largely listed as inhibitors | hit rate 4.4% among 360,000; further: potency means the concentration at half of the fitted maximal effect; on the % scale 0 is the no-effect control and ±100 the full control effect; nearly all actives have a fitted effect of over 60% in size
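AlphaScreen luminescence quantifies BAZ2B engagement of H3K14Ac peptide; the protein and biotinylated peptide are both at 50 nM final, buffer PBS pH 7.4 with 0.01% Tween-20, all steps at room temperature.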
JMJD2A Tudor inh: qHTS Assay for Inhibitors of JMJD2A-Tudor Domain. Lysine-specific demethylase 4A (Homo sapiens), O75164. AlphaScreen JMJD2A-Tudor / H3K4me3 peptide binding. Potency, µM (top dose mostly 114 µM), without a hit: top-dose activity change, negative = inhibition, hits mostly inhibitors. hit rate 4.4% among 390,000. AID 504339, 2011; further: potency means the concentration at half of the fitted maximal effect; on the % scale 0 is the no-effect control and ±100 the full control effect; nearly all actives have a fitted effect of over 50% in size
HP1b chromo inh: HTS for Inhibitors of HP1-beta Chromodomain Interactions with Methylated Histone Tails; Chromobox protein homolog 1 (Homo sapiens), P83916; AlphaScreen HP1-beta / biotin-H3K9me3 peptide binding; Potency, µM (top dose mostly 114 µM), inactives show at the top dose activity change, negative = inhibition, hits mostly inhibitors; hit rate 0.56% among 390,000; further: potency means the concentration at half of the fitted maximal effect; nearly all actives have a fitted effect of over 70% in size
Target sequence (P83916 whole entry, looked up): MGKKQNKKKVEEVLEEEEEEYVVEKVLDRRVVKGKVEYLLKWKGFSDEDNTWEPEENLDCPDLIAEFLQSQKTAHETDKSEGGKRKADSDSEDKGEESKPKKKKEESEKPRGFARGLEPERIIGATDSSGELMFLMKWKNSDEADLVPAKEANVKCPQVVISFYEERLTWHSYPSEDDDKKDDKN
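HP1-beta protein (50 nM final) preincubated 30 min at room temperature with biotinylated H3(1-18)K9me3 peptide (50 nM) in PBS pH 7.4, 0.01% Tween-20, then compound added for 30 min. AlphaScreen streptavidin donor/nickel chelate acceptor beads (10 ug/mL final), 30 min dark, luminescence read.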
* marks the source's active call; other numbers are inactive results; ? = inconclusive; · = no result given; ! = not active in a repeat; [ ] = remark or other dose. Shown are actives, neighbours in structure and some others; about 12% of the full set was active somewhere. Unless noted, the call rests on the fitted dose curve; in most records, active means well fitted curve in the direction sought with a large enough effect; inconclusive means small, poorly fitted or top-dose-only effect, or another doubt; inactive means no such curve, though single readings can be large; an effect the other way counts as inactive or inconclusive.

SMILES | G9a inh | PLK1 PBD inh | PI5P4K alpha inh | BAZ2B inh | JMJD2A Tudor inh | HP1b chromo inh
O=C(CN1CCN(c2ncccn2)CC1)NCCC1=CCCCC1 | ? | 2.4% | · | 50.1µM* | 3.16µM* | ?
CCC(=O)c1ccc2c(c1)N(CCCN(C)C)c1ccccc1S2 | 14.1µM*! | -14.9% | -9.7 | · | -32.4% | 4.6%
CCc1c(N)nc(N)nc1Nc1ccccc1C | · | 2.2% | 5.0 | · | -9.6% | 29.7%
Cc1ccc(C)c(SCC(=O)NCc2ccco2)c1 | 42.5%[0.501 µM] | -9.4% | -6.9 | -34.4%[57.1 µM] | -5.0% | 10.6%
Cc1cccc(C(=O)Nc2ccc(C(=O)N/N=C/c3ccco3)cc2)c1 | · | 21.2µM* | -51.2* | · | 44.7µM* | ?
Cc1csc2c(=O)sc(NC(=O)c3cccs3)nc12 | ? | -14.1% | -5.6 | 50.1µM* | -28.3% | 0.7%
CC(=O)OCCNc1cc(SCc2ccco2)c2nonc2c1[N+](=O)[O-] | 44.7µM* | ? | ? | ? | 50.1µM* | -38.6%
C=CCNc1oc(-c2ccc(OC)cc2)nc1C#N | 56.2µM* | -5.2% | · | -4.9% | -15.2% | 2.6%
CCCOc1ccc(C(=O)Nc2ccccc2[N+](=O)[O-])cc1 | · | ? | 2.0 | · | 56.2µM* | ?
COCCCNCCOCCSc1ccc(Cl)cc1 | ? | -7.8% | 1.7 | ? | 1.78µM* | ?
COc1cc2c(cc1OC)CN(C(=O)CSc1nnc3scc(-c4ccccc4)n13)CC2 | 14.1µM* | -22.9% | -22.4 | -24.4% | -16.2% | 50.8%
Cc1cccc(NC(=O)Cn2nc(-c3ccccc3)c3cnc4ccccc4c32)c1 | 16.8%[59 µM] | · | · | -8.4% | -14.3% | 30.1%
CC(C)C[C@H](NC(=O)[C@H](Cc1ccccc1)NC(=O)CNC(=O)CNC(=O)[C@@H](N)Cc1ccc(O)cc1)C(=O)N[C@@H](CCCN=C(N)N)C(=O)N[C@@H](CCCN=C(N)N)C(=O)N[C@@H](CCC(N)=O)C(=O)N[C@@H](Cc1ccccc1)C(=O)N[C@@H](CCCCN)C(=O)N[C@H](C(=O)N[C@H](C(=O)N[C@H](C(=O)O)[C@@H](C)O)C(C)C)C(C)C | 14.1%[59 µM] | · | · | · | · | ·
COc1ccc(Cl)cc1S(=O)(=O)n1nnc2ccccc21 | 50.1µM* | -8.0% | 0.7 | ? | -30.6% | 25.1%
CCOC(=O)N1CCC(N2CCN(S(=O)(=O)c3ccc4ccccc4c3)CC2)CC1 | 8.91µM* | -8.6% | · | ? | 0.891µM* | ?
Nc1cccc(N2C(=O)c3cccc4c(N)ccc(c34)C2=O)c1 | 12.1% | 10.6µM* | -17.1 | 1.6% | -23.2% | 20.2%
COc1ccc(CNC(=O)c2ccc(CSc3nc4ccncc4n3Cc3ccccc3F)cc2)cc1 | -7.4%[59 µM] | · | · | -11.4% | -21.5% | -0.1%
CCNc1nc(NCC)n2c(SCC(=O)Nc3ccc(Br)cc3F)nnc2n1 | 7.08µM* | 13.4µM* | -21.0 | ? | ? | ?
Cc1ccc(-c2noc(CN(C)C(=O)c3ccc(Br)o3)n2)cc1 | 50.1µM* | -3.7% | 0.8 | ? | -2.8% | ?
O=C(Nc1ccc(Cl)cc1F)c1cc(S(=O)(=O)NCc2ccc3c(c2)OCO3)ccc1F | -26.4%[59 µM] | · | · | -1.0% | -24.2% | 5.2%
O=C(CNC(=O)c1ccccc1)N[C@@H](C(=O)Nc1cc(C(F)(F)F)ccc1Cl)c1ccccc1 | · | · | · | · | -17.8% | ·
Cc1ccc([C@@H]2CC=C(C(=O)O)[C@H](c3ccc(Cl)cc3)N2S(=O)(=O)c2ccc(C)cc2)cc1 | -5.5%[2.33 µM] | ? | 2.2 | -14.3% | -13.5% | 60.1%
Cc1ccc(-c2cc(C(=O)Nc3nccs3)c3ccccc3n2)c(C)c1 | -14.8%[59 µM] | -5.9% | -0.7 | -3.7% | -32.4% | 0.5%
Cc1cc(C)n2ncc(C(=O)Nc3ccccc3)c2n1 | · | · | · | · | -14.2% | ·
Cc1cc(N2CCCC2)nc(-c2ccccc2O)n1 | -28.8% | -1.9% | 1.2 | -16.1% | 21.6% | 39.2%
SMILES | G9a inh | PLK1 PBD inh | PI5P4K alpha inh | BAZ2B inh | JMJD2A Tudor inh | HP1b chromo inh
O=C(COCc1cc(-c2ccco2)on1)Nc1cccc(Cl)c1Cl | ? | · | · | 24.8% | 15.5% | 1.1%
C=C1c2cc(OC)ccc2NC(=O)N1CC | 31.6µM* | -5.6% | -6.3 | 3.4% | -12.6% | 31.0%
C#CCn1cc(/C=N/Nc2nc3ccccc3[nH]2)c2ccccc21 | 50.1µM* | -3.9% | -8.8 | 39.8µM* | 50.1µM* | ?
O=C(NC1CCCC1)C(c1ccncc1)N(CCCN1CCOCC1)C(=O)c1ccc(-c2ccccc2)[nH]1 (configuration not stated) | ? | -7.1% | 0.1 | -21.4% | -26.1% | 4.6%
CC(OC(=O)c1cc(S(=O)(=O)N2CCOCC2)ccc1Br)C(=O)N1CCOCC1 (configuration not stated) | -6.8%[12.7 µM] | -5.2% | -1.4 | 10.7% | -15.0% | 24.5%
O=C(O)c1ccc(C[n+]2c(-c3ccccc3)csc2Nc2ccccc2)cc1 | ? | ? | 0.6 | 39.8µM* | ? | ?
CCOC(=O)c1ccccc1NC(=O)CSc1ccc(-c2sc(-c3ccccc3)nc2C)nn1 | 2.2%[59 µM] | · | · | -12.7% | -9.2% | 24.8%
CC(=O)Nc1ccc(S(=O)(=O)NCC2CCCO2)cc1 (configuration not stated) | · | -1.3% | 0.1 | · | -12.2% | -2.4%
CCCn1c(=O)c2ccccc2n2c(SCCOc3ccc(C)cc3)nnc12 | ? | -2.8% | · | 6.7% | 28.2µM* | 44.7%
Cc1nc(N2CCCC2)ncc1C(=O)N1CCN(c2ccc(Cl)cc2)CC1 | 3.7%[59 µM] | · | · | 79.4µM* | -16.9% | 38.2%
Cc1nn(C(=O)c2cccc(F)c2)c(C)c1S(=O)(=O)N1CCOCC1 | -5.9%[59 µM] | · | · | 2.8% | 4.8% | 40.9%[57 µM]
CCN(Cc1nc2ccccc2c(=O)[nH]1)Cc1nc2cc(OC)c(OC)cc2c(=O)[nH]1 | 20.2%[12.7 µM] | 0.2% | 1.0 | 8.6% | 10.8% | 29.9%
Cc1cc(C)cc(C(=O)NC(=S)Nc2ccc3c(c2)OCCO3)c1 | 25.1µM* | -11.2% | 1.0 | ? | ? | ?
CCc1nnc(NS(=O)(=O)c2ccc(NC(=S)NC(=O)/C=C/c3ccc(F)cc3)cc2)s1 | 89.1µM* | 16.8µM* | ? | 50.1µM* | 56.2µM* | ?
COc1ccc(Cl)cc1S(=O)(=O)n1ccnc1C(C)C | 50.1µM* | -10.6% | 7.8 | 0.6% | -25.5% | 46.4%
NCCCC[C@@H]1NC(=O)c2cc([N+](=O)[O-])cc(I)c2SC[C@@H](C(=O)NCC(N)=O)NC(=O)CNC1=O | 31.6µM* | -17.2% | 4.1 | -9.4% | -22.1% | 49.7%
COc1ccc(NC(=O)CN(C)C(=O)c2ccc(-c3cccc(C(F)(F)F)c3)o2)cc1 | 20.6% | -7.8% | 14.3 | -21.3% | -14.7% | 7.7%
Cc1ccc(S(=O)(=O)CC(c2ccccc2)N2CCOCC2)cc1 (configuration not stated) | 11.4%[59 µM] | -7.8% | · | 4.1% | -9.4% | 9.2%
CC(=NCCCn1ccnc1)C1=C(O)c2ccccc2C1=O | 3.5%[59 µM] | -3.8% | · | 44.7µM* | -32.7% | 22.4%
Cn1ccnc1SCC(=O)NC1(C#N)CCCCC1 | -2.7% | 0.7% | -4.6 | 9.0% | -1.0% | 16.1%
COc1ccc(CNC(=O)[C@@H]2CCCN2C(=O)[C@@H]2Cc3ccccc3CN2C(=O)OC(C)(C)C)cc1 | 27.3% | -9.4% | 4.3 | -1.8% | 4.1% | 37.8%
CCN(Cc1ccncc1)C(=S)NCc1ccccc1 | 50.1µM* | ? | -2.9 | -1.8% | -1.6% | 7.3%

Assay outcomes from PubChem BioAssay.
